Shown are actives, neighbours in structure and some others; about 5.7% of the full set was active somewhere.
ATXN viability: viability counter-screen for ATXN expression inhibitors | S2 cells (HEK-293 line with an ATXN2-luciferase reporter) viability, CellTiter-Fluor protease fluorescence, 24 h | Potency, µM (doses to about 56.7 µM), usual class: cytotoxic | 0.49% of 400,000 active | AID 651635; further: potency means the concentration at half of the fitted maximal effect; nearly all actives have a fitted effect of over 40% in size
HepG2 tox-1: kills HepG2 cells in TGF-b inhibitor counter-screen; Potency, µM (highest dose often 46.1 µM), without a hit: top-dose activity change, negative = cytotoxicity, most hits filed as cytotoxic; AID 588856; HepG2 CAGA-GFP viability, ATP luminescence, 18 h; 0.76% of 410,000 active; further: potency means the concentration at half of the fitted maximal effect
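HepG2 CAGA-GFP cells (1000/well, DMEM with 1% FBS) received compound, then TGF-beta at 500 pg/mL final, and were incubated 18 hours at 37 degrees C. Viability was read by CellTiter-Glo luminescence. Media-only wells were set as complete cell-killing and DMSO as no toxicity.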
IL-1B inflam inh: blocks inflammasome-driven IL-1 beta release | THP-1 LPS/ATP IL-1B secretion, AlphaLISA, 16 h; active compounds read low | activity change, % at 57.5 µM | 4.7% of 360,000 active | AID 743279; in the data active means activity change below about -50%; inconclusive means mostly about -30% to -49%; further: on the % scale 0 is the no-effect control and ±100 the full control effect
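THP-1 cells pretreated 1 hr with compounds (up to 57.5 uM final), then stimulated with LPS (250 ng/mL final) plus ATP (1.25 mM final); secreted IL-1B measured by AlphaLISA after 16 hr, decreased signal indicating inhibition.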
TGFb SMAD3 inh: inhibitors of TGF-b signaling. HepG2 CAGA-GFP TGF-b/SMAD3 reporter, GFP fluorescence, 18 h; TGF-beta stimulated, 500 pg/mL final. Potency, µM (doses to about 46.1 µM), without a hit: at the highest dose activity, negative = inhibition, usual class: inhibitors. 1.2% of 410,000 active; further: potency means the concentration at half of the fitted maximal effect; on the % scale 0 is the no-effect control and ±100 the full control effect; nearly all actives have a fitted effect of over 65% in size
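Inhibition of TGF-beta-driven CAGA-GFP reporter expression in HEPG2 cells is measured by cellular GFP fluorescence after 18 h stimulation with 500 pg/mL recombinant TGF-beta in 1% FBS medium at 37 degrees C.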
ATXN2 expr inh: ATXN2 expression inhibition | HEK-293 ATXN2-luciferase reporter, luminescence, 24 h | Potency, µM (doses to about 57 µM), for inactives: top-dose activity change, negative = inhibition, usual class: inhibitors | 0.72% of 360,000 active; further: potency means the concentration at half of the fitted maximal effect; on the % scale 0 is the no-effect control and ±100 the full control effect; nearly all actives have a fitted effect of over 55% in size
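qHTS (up to 57 uM final) was run with 24 h compound exposure of reporter cells at 37 °C. Each well was multiplexed: SteadyGlo luminescence measured ATXN2-luciferase expression after a fluorogenic Gly-Phe-AFC viability readout (25 uM final).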
TGFb confirm: confirmation of TGF-b signaling inhibitors in HepG2 reporter cells; shares compounds with TGFb SMAD3 inh; 63% of 1,600 active; HepG2 CAGA-GFP TGF-b reporter, GFP fluorescence, 18 h; cells stimulated with TGF-beta, 500 pg/mL; AID 720534; Potency, µM (titrated, usually from 46.1 µM), inactives show at the top dose activity, negative = inhibition, actives largely listed as inhibitors; further: potency means the concentration at half of the fitted maximal effect; on the % scale 0 is the no-effect control and ±100 the full control effect; nearly all actives have a fitted effect of over 65% in size
HepG2 tox-2: toxic to HepG2 cells in TGF-b counterscreen. Potency, µM (series often up to 46.1 µM), inactives show at the highest dose activity, negative = cytotoxicity, actives largely listed as inhibitors. 27% of 1,600 active. AID 720535. HepG2 CAGA-GFP viability, ATP luminescence, 18 h; cells stimulated with TGF-beta, 500 pg/mL. shares compounds with TGFb SMAD3 inh; further: potency means the concentration at half of the fitted maximal effect; on the % scale 0 is the no-effect control and ±100 the full control effect; nearly all actives have a fitted effect of over 70% in size
CCL64 TGFb inh: orthogonal confirmation of TGF-b inhibitors in CCL64 cells; shares compounds with TGFb SMAD3 inh; CCL64 CAGA-GFP reporter, TGF-b stimulated, GFP fluorescence, 18 h; Potency, µM (series often up to 46.1 µM), without a hit: top-dose activity, negative = inhibition, usual class: inhibitors; 41% of 1,600 active; further: potency means the concentration at half of the fitted maximal effect; nearly all actives have a fitted effect of over 65% in size
TGFb COP inh: TGF-b inhibition validated with COP promoter; Potency, µM (highest dose often 46.1 µM), inactives show top-dose activity, negative = inhibition, most hits filed as inhibitors; HepG2 COP-GFP TGF-b reporter, GFP fluorescence, 18 h; cells stimulated by added recombinant TGF-beta; shares compounds with TGFb SMAD3 inh; 3% of 1,600 active; further: potency means the concentration at half of the fitted maximal effect; nearly all actives have a fitted effect of over 70% in size
* marks the source's active call; other numbers are inactive results; i = inactive; ? = inconclusive; / = no result shown. Unless noted, the call rests on the fitted dose curve; in most records, active means well fitted curve in the direction sought with a large enough effect; inconclusive means small, poorly fitted or top-dose-only effect, or another doubt; inactive means no such curve, though single readings can be large; an effect the other way counts as inactive or inconclusive.

SMILES	ATXN viability	HepG2 tox-1	IL-1B inflam inh	TGFb SMAD3 inh	ATXN2 expr inh	TGFb confirm	HepG2 tox-2	CCL64 TGFb inh	TGFb COP inh
Cc1cc(N2CCN(c3ccccc3)CC2)n2cc(-c3ccccc3)nc2n1	?	-36%	-68*	?	22%	?	-8%	-27%	25%
CC(=O)Nc1ncc(Cc2cc(Cl)ccc2Cl)s1	i	1%	59	?	/	?	2%	0%	17%
COC(=O)c1ccc(CNC(=O)CSc2nnc(COc3ccccc3)n2C)o1	i	3%	17	?	-1%	-11%	12%	3%	8%
Cc1ccc(Cc2c(-c3cccc(Cl)c3)nc3ccc(C)cn23)cc1	?	-10%	-8	10µM*	-36%	18µM*	?	?	55%
Oc1ccc(C[C@H]2CNC(=S)N2CC2CCCN2C[C@H](Cc2ccccc2)N2C[C@H](Cc3ccc(O)cc3)N(CCc3ccccc3)C2=S)cc1 (some centres undefined)	?	2%	?	7.9µM*	?	5.8µM*	?	9.2µM*	62%
O=S(=O)(/C(=C/c1ccc(C(F)(F)F)cc1)c1nc2ccccc2[nH]1)c1ccccc1	27µM*	7.9µM*	-104*	5µM*	?	2.9µM*	2.6µM*	1.8µM*	?
Cc1ccc(N2CCN(Cc3nnc(-c4ccc5c(c4)OCO5)o3)CC2)c(C)c1	i	-7%	/	21%	4%	/	/	/	/
CC(=O)Nc1ccc(/C=C/c2sc3ccccc3[n+]2CCCCI)cc1	/	-21%	/	15%	/	/	/	/	/
CCC(=O)c1ccc(OCC(=O)Nc2cc(S(=O)(=O)N3CCCCC3)ccc2N2CCN(CC)CC2)cc1	i	-74%	-16	-16%	-8%	/	/	/	/
COc1cc(OC)cc(C(=O)N[C@H](C(=O)OCc2cc(=O)oc3cc(C)ccc23)C(C)C)c1	?	-1%	1	?	-6%	?	-5%	-12%	12%
COc1ccc(NC(=O)c2c(Nc3ccccc3)sc(C(=O)c3ccc(F)cc3)c2N)cc1	i	-58%	0	3.2µM*	?	-22%	-27%	?	-1%
COc1cc(/C=C(\C#N)c2nc3ccccc3[nH]2)cc(Br)c1OCc1ccccc1	/	-29%	-18	11µM*	?	?	?	-19%	22%
CCCCCCCCCCCCCCCC[n+]1ccc(/C=C/c2c(C)[nH]c3ccccc23)cc1	/	-90%	/	?	/	/	/	/	/
COc1cc(C(=O)Oc2ccccc2/C=N/NC(=O)c2ccc(C)cc2)cc(OC)c1OC	?	-3%	91	13µM*	-10%	?	?	-28%	-7%
CCCn1c2ccccc2c2nc3ccccc3nc21	i	-6%	-1	2%	-5%	/	/	/	/
COC(=O)c1ccc2nc(-c3ccco3)c(Cc3cccc(F)c3)n2c1	i	-19%	28	14µM*	2%	21µM*	-12%	?	25%
Cc1cc(C)cc(NS(=O)(=O)c2ccc3c(c2)NC(=O)C(C)S3)c1 (centres undefined)	/	-40%	/	?	/	/	/	/	/
COCCNC(=O)c1ccc2c(c1)ncn2-c1cccc(C)c1	i	-4%	-11	-16%	2%	/	/	/	/
Nc1ncnc2c1ncn2[C@@H]1O[C@H](CNCc2ccccc2OCc2ccc(Cl)cc2Cl)[C@@H](O)[C@H]1O	i	-20%	?	-27%	-19%	/	/	/	/
Cc1ccc(Nc2nc(-c3ccncc3)nc3ccccc23)cc1	i	-12%	/	8%	?	5%	?	-9%	22%
CCOC(=O)c1c(C)c(-c2ccccc2)n(CC(=O)NC(CC)Cc2ccccc2)c1C (centres undefined)	i	8%	/	-19%	-1%	/	/	/	/
COc1ccc(C(=O)NCCN2CCCC2)cc1	i	-13%	-9	-4%	-5%	/	/	/	/
CS(=O)(=O)c1ccc(Nc2nc(C(N)Cc3ccc(C(F)(F)F)cc3)cs2)cc1 (centres undefined)	i	-55%	-21	?	?	/	/	/	/
COc1ccc(C(=O)C2CCCN(Cc3cccn3-c3nccs3)C2)cc1OC (centres undefined)	i	-48%	-28	?	-9%	/	/	/	/
Cc1ccccc1C(=O)N1CCN(c2ccc(NC(=O)c3ccc([N+](=O)[O-])o3)cc2)CC1	?	1.1µM*	-95*	3.2µM*	-28%	6.5µM*	16µM*	-7%	?
SMILES	ATXN viability	HepG2 tox-1	IL-1B inflam inh	TGFb SMAD3 inh	ATXN2 expr inh	TGFb confirm	HepG2 tox-2	CCL64 TGFb inh	TGFb COP inh
Cc1ccc(-n2c(C)c([N+](=O)[O-])c3ccc(O)c(CN(C)C)c32)cc1	i	-7%	?	0%	0%	/	/	/	/
Cc1cn2c(=O)c(S(=O)(=O)Nc3ccc(OC(F)(F)F)cc3)c(C)nc2s1	/	15%	/	52%	/	/	/	/	/
O=C(O)c1ccccc1NCc1ccco1	i	0%	-1	-7%	/	/	/	/	/
Cc1cccc(NS(=O)(=O)c2ccc(C)c(C(=O)NC3CCN(Cc4ccccc4)CC3)c2)c1	/	-16%	-21	10µM*	/	?	-28%	?	5%
COc1ccc(-c2csc(NC(=O)c3ccccc3NS(=O)(=O)c3ccc(C)cc3)n2)cc1	i	-44%	-21	3.5µM*	?	6.5µM*	9.2µM*	5.2µM*	46%
CC(NCC(O)COCCC12CC3CC(CC(C3)C1)C2)c1ccccc1 (centres undefined)	/	7.1µM*	-98*	7.9µM*	32µM*	?	21µM*	?	?
CC(=O)N1CCN(c2ccc(NC(=O)c3cccc(Cl)c3Cl)cc2)CC1	i	-10%	-2	-3%	-8%	/	/	/	/
O=C(Nc1cc(Sc2ccccn2)cc([N+](=O)[O-])c1)c1cccc(F)c1	?	-18%	-23	11µM*	-10%	10µM*	?	13µM*	77%
COCCN1CCC(CNCc2cn(-c3cc(C)ccc3C)nc2-c2ccccc2)C1 (centres undefined)	?	-78%	-24	?	/	/	/	/	/
Cc1ccc2c(c1)c1c3n2CCN(C(=O)CN2CCN(C)CC2)C3CCC1 (centres undefined)	i	-93%	-22	?	-7%	/	/	/	/
COc1ccc(S(=O)(=O)Nc2ccc(F)c(F)c2)cc1Cl	i	-39%	11	10µM*	-8%	-19%	-6%	-11%	7%
COc1cccc(CNc2nc3cc(-c4cccc(Cl)c4)sc3c(=O)n2C)c1OC	i	-22%	-20	?	0%	/	/	/	/
FC(F)(F)c1cccc(NC(=S)NCCN2CCOCC2)c1	i	-29%	0	8%	-15%	/	/	/	/

High-throughput results deposited in PubChem BioAssay by National Center for Advancing Translational Sciences (NCATS).
